# Assay outcomes from PubChem BioAssay.
# IMPase Li inh: IMPase inhibition in cells with lithium potentiation | CHO-M1 cells, IP1 TR-FRET (IP-One), carbachol + lithium | Potency, µM (doses to about 59.4 µM), hits mostly inhibitors | actives 0.35% (n = 210,000) | AID 1457; active = well fitted curve in the direction sought with a large enough effect; inconclusive = small, poorly fitted or top-dose-only effect, or another doubt; inactive = no such curve, though single readings can be large; an effect the other way counts as inactive or inconclusive;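 note: IP1 builds up when IMPase is blocked and the TR-FRET signal falls; nearly all actives have a fitted effect of over 50% in size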
#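 CHO cells stably expressing M1 receptor (2000/well, cultured 16–30 h) treated 30 min at 37C with compound plus low lithium. Cytosolic IP1 by TR-FRET (665/620 ratio and 620 channel) after 10 min lysis; AC50 by Hill fit.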
# IMPase cell inh: membrane-permeable compound that blocks inositol monophosphatase; P97697; CHO-M1 cells, IP1 accumulation, HTRF TR-FRET ratio; inhibition (IP1 accumulation), % at 46.1 µM; 120,000 tested, under 10 active; AID 901; active = well fitted curve in the direction sought with a large enough effect in the signal ratio, not every such curve was filed as active; inconclusive = small, poorly fitted or top-dose-only effect, or a change in a side signal; inactive = no such curve, though single readings can be large or run the other way; the % refers to the signal ratio;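 note: cells stimulated with carbachol in lithium chloride buffer; higher means more IMPase inhibition seen as more IP1 and lower FRET ratio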
# Target sequence (P97697 whole entry, looked up): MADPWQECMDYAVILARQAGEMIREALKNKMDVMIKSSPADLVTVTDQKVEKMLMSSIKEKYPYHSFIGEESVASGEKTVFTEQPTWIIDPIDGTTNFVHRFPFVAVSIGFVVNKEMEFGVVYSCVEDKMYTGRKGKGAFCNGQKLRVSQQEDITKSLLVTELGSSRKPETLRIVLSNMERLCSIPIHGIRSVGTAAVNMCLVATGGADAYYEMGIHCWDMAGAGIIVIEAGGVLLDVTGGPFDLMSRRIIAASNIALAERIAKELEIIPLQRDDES
#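 Cellular IMPase inhibition is scored as a rise in cytosolic IP1, detected by competitive TR-FRET between d2-labelled IP1 and a europium anti-IP1 antibody. M1-expressing CHO cells were stimulated with carbachol for 30 min at 37C, with lithium (50 mM LiCl) present in the buffer.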
# ALDH1A1 block: blocks purified human ALDH1A1 activity | Potency, µM (titrated, usually from 75.3 µM), most hits filed as inhibitors | P00352 | Purified ALDH1A1, NADH fluorescence, propionaldehyde substrate | AID 1030 | actives 7.3% (n = 220,000)
# Target sequence (P00352 whole entry, looked up): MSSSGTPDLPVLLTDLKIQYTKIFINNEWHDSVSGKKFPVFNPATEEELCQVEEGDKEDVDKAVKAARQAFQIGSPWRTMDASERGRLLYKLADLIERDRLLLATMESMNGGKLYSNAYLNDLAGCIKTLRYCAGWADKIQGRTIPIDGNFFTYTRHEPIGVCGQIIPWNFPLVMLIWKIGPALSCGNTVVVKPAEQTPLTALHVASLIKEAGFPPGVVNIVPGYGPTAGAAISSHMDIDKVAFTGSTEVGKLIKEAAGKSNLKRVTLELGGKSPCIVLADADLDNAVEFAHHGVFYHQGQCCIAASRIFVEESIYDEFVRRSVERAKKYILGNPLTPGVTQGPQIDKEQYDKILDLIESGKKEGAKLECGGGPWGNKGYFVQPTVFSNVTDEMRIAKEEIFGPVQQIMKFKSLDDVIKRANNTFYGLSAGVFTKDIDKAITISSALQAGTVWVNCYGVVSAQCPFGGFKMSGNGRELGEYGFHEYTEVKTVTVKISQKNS
# HPGD block: HPGD (human) dehydrogenase inhibition; P15428; Potency, µM, actives largely listed as inhibitors; purified HPGD, NADH fluorescence kinetic, PGE2 substrate; actives 4.3% (n = 150,000); AID 894
#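 NADH formation kinetics: reaction with 30 uM PGE2 and 1 mM NAD+ (final), 20 nM enzyme, Tris-HCl pH 8 with Tween 20, after 15 min compound preincubation at room temperature. Fluorescence change, last versus first of five reads.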
# 12-hLO inh: blocks human 12-lipoxygenase activity; P18054; purified 12-hLO, xylenol orange hydroperoxide absorbance; Potency, µM (highest dose often 57.1 µM), usual class: inhibitors; actives 0.12% (n = 150,000); AID 1452; active = well fitted curve in the direction sought with a large enough effect; inconclusive = small, poorly fitted or top-dose-only effect, or another doubt; inactive = no such curve, though single readings can be large; an effect the other way counts as inactive or inconclusive; note: nearly all actives have a fitted effect of over 55% in size
#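 Purified human 12hLO (150 nM final) was preincubated with compounds for 15 min at room temperature in 25 mM Hepes pH 7.0, 0.01% Triton X-100, then reacted with 40 uM arachidonic acid for 30 min. Hydroperoxide was detected with ferrous iron/xylenol orange.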
# PNC inhibitor: perinucleolar compartment assembly inhibition. PC3M PTB-GFP, PNC prevalence imaging, 16 h; active compounds read low. activity change (PNC), negative = inhibition, % at 10 µM. actives 3.1% (n = 140,000);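 active = readout at or below -70, meaning at least 70% loss of cells showing the perinucleolar compartment, a nuclear body marking cancer cells; inconclusive = readout between -30 and a set limit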
#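 Compounds are pinned in duplicate onto adhered PC3M cells stably expressing GFP-tagged PTB and incubated 16 h at 37 C. Cells are then fixed, nuclei stained with Hoechst, and PNC-positive cells counted.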
# A number is an active result; 0 = inactive; ? = inconclusive; - = no result given; [ ] = another dose, or the depositor's remark. This is a sample that favours compounds with a hit; in the whole collection about 11% have one here. Unless noted, calls come from the whole dose curve; as a rule, active = well fitted inhibition curve with a large enough effect (not every such curve was filed as active); inconclusive = small, poorly fitted or top-dose-only effect, or another doubt; inactive = no such curve, though single readings can be large or run the other way.
SMILES,IMPase Li inh,IMPase cell inh,ALDH1A1 block,HPGD block,12-hLO inh,PNC inhibitor
CCOc1ccc(C(C)C)cc1S(=O)(=O)N1CCOCC1,0,-,8.91µM,-,-,-
CC(C)CCSc1nc(N2CCOCC2)c2c(c1C#N)CC(C)(C)OC2,-,0,0,-,0,0
NC(C(=O)N[C@@H]1C(=O)N2C(C(=O)O)=C(Cl)CS[C@H]12)c1ccccc1 (some centres undefined),0,-,?,0,-,-
Cc1ccc(OC[C@H](O)[C@H](C)NC(C)C)c2c1CCC2,0,0,0,0,0,-
CCCc1nc(SCc2ccc(Cl)cc2Cl)n[nH]1,0,0,0,16µM,0,0
COc1ccc(-n2c(=O)cnc3cnc(N4CCOCC4)nc32)cc1,0,-,0,-,-,-
S=c1[nH]nc(-c2ccc3ccccc3n2)n1-c1cc(Cl)cc(Cl)c1,10µM,0,?,?,0,0
O=C(c1cc([N+](=O)[O-])ccc1N1CCCC1)N1CCCCC1,0,-,0,-,-,-
CCCCN(CC)C(=O)c1ccc(-c2ccccc2)cc1,0,-,0,2µM,0,0
CCN(CC)S(=O)(=O)c1ccc(NC(=S)NC(=O)CC(C)C)cc1,0,-,0,0,0,-83.0
O=C(CSc1nc(Nc2ccccc2)nc(N2CCOCC2)n1)N1CCCC1,0,0,0,0,0,?
CC(=O)c1cccc(NC(=O)CCNS(=O)(=O)c2cccc3nonc23)c1,0,-,?,-,-,-
Cc1cc(-c2ccccc2)nc(N2CCC(C(=O)NC(C)C)CC2)n1,0,0,0,?,0,-100
O=C(CSc1nnc(C2COc3ccccc3O2)o1)N1CCCC1 (centres undefined),0,-,?,-,-,-
COc1ccc(CCNC(=O)C(=O)NCc2ccc(Cl)cc2)cc1OC,0,-,0.631µM,-,-,-
N#Cc1cnn(CC2CCCCC2)c1N,0,0,0,0,0,-97
COc1cc(C2C3C(C)N(C)C(=O)N(C)C3N(C)C(=O)N2C)ccc1O (centres undefined),0,0,0,0,0,-100
NC(=O)c1cccnc1Oc1ccccc1,-,-,0,-,-,-
COC(=O)CSc1ccc(S(=O)(=O)N2CCC(C)CC2)cc1[N+](=O)[O-],0,-,0,0,0,-109
Nc1ccc(O)c2c1C(=O)c1ccccc1C2=O,0,-,0,12.6µM,0,0
CN1C(=O)CC(N2CCC(c3nc4ccccc4[nH]3)CC2)C1=O (centres undefined),0,0,0,0,0,0
COc1ccc(S(=O)(=O)/N=C2/NC(=O)/C(=C\c3cc(OC)c(OC)cc3[N+](=O)[O-])S2)cc1,0,0,?,5µM,0,0
COc1ccc(-c2[nH]c(-c3ccccc3)nc2SCC(=O)Nc2nccs2)cc1,0,-,0,0,0,-98
O=C(CCC(=O)c1ccc(F)cc1)Nc1ccccc1Cl,0,-,0,0,0,0
Cc1cc(C2(c3cc(C)c(O)cc3C)OS(=O)(=O)c3ccccc32)c(C)cc1O,0,-,28µM,0,0,-
SMILES,IMPase Li inh,IMPase cell inh,ALDH1A1 block,HPGD block,12-hLO inh,PNC inhibitor
CC(C)c1ccc(S(=O)(=O)/N=C2/C=CC(=O)c3ccccc32)cc1,0,-,25.1µM,-,-,-
S=c1[nH]nc(-c2cc(-c3ccccc3)n[nH]2)n1/N=C/c1cccs1,-,-,0,-,-,-
CC(C)[C@@H](CC(=O)N[C@@H]1CCCC[C@H]1C(=O)N[C@H](CC(=O)N[C@@H](CCC(=O)O)CC(=O)O)Cc1ccccc1)NC(=O)C[C@H](CO)NC(=O)[C@@H]1CCCC[C@H]1N,0,-,0,0,0,-
CC1(C)Cc2c(C#N)c(SCC(=O)c3ccccc3)nc(N3CCOCC3)c2CS1,0,0,12.6µM,0,0,0
CC(=O)OCC(=O)[C@]1(O)C(C)CC2C3CCC4=CC(=O)C=C[C@@]4(C)[C@]3(F)C(O)C[C@@]21C (some centres undefined),0,-,0,0,0,-
CC(C)CCNC(=O)CN(CC1CCCO1)C(=O)CCC(=O)Nc1ccccn1 (centres undefined),0,0,0,0,0,0
Cc1ccc(NC(=O)CCSc2nnnn2-c2ccc3c(c2)OCO3)cc1C,0,0,13µM,0,0,0
N#CCC(=N)N1CCN(c2ccc(F)cc2)CC1,0,-,11µM,-,-,-
CSc1ccc2c(c1)N(CC[C@H]1CCCCN1C)c1ccccc1S2,0,0,0,0,0,-
CCCCN(CC)S(=O)(=O)c1ccc2c(c1)CCCN2C(C)=O,0,0,?,0,0,0
COc1ccc(-c2cc(=O)[nH]c(=S)[nH]2)cc1,0,-,?,-,-,-
CCN1CCN(c2cc3c(cc2F)c(=O)c(C(=O)O)cn3C2CC2)CC1,0,-,?,?,0,-115
COc1ccc(C2C(C(=O)Nc3ccccc3OC)=C(C)Nc3ncnn32)cc1 (centres undefined),0,0,14.1µM,0,0,0
CCOC(=O)CSc1nc2cc(C(=O)OC)ccc2c(=O)n1CCN1CCOCC1,0,0,?,0,0,?
CCC(NC(=O)c1ccccc1O)c1ccccc1 (centres undefined),0,0,?,?,0,-109
O=[N+]([O-])c1cc2c(cc1/C=N/NS(=O)(=O)c1ccc(Br)cc1)OCO2,0,-,3.2µM,-,-,-
Cc1c(Cc2ccccc2)sc(NC(=O)c2ccco2)c1C(N)=O,0,0,?,?,0,-111.1
COc1ccc(N(CC(=O)NCC2CCCO2)S(=O)(=O)c2ccc(C)cc2)cc1OC (centres undefined),0,0,0,0,0,?
CCN1C(=O)C(O)(c2c(C)[nH]c3ccccc23)c2ccccc21 (centres undefined),-,0,-,-,-,-
Cc1ccc(Oc2nc3c(c(=O)n(Cc4ccccc4)c(=O)n3C)n2C)cc1C,-,0,-,-,-,-
Fc1ccc(C(OCCCc2cnc[nH]2)c2ccc(F)cc2)cc1,0,0,0,0,0,-
Cc1cc(Nc2ccc(O)cc2)ccc1N,0,-,3.2µM,0,0,-
CCOc1cc(C(=O)NCCN2CCOCC2)cc(OCC)c1OCC,0,0,0,0,0,-100.0
CCOC(C)=O,0,-,?,0,0,-
O=C(/C=C/c1ccccc1)c1ccc(O[C@H]2OC(CO)C(O)C(O)C2O)cc1O (some centres undefined),0,-,0,0,0,-
SMILES,IMPase Li inh,IMPase cell inh,ALDH1A1 block,HPGD block,12-hLO inh,PNC inhibitor
C#CCn1c(S(=O)(=O)Cc2ccccc2Cl)nc(-c2ccccc2)c1-c1ccccc1,0,0[1.84 µM],0,0,0,0
CCCN1C(=O)C(O)(C/C(C)=N/O)c2ccccc21 (centres undefined),0,0,0,0,0,0
COc1cc(S(=O)(=O)N2CCCCC2)ccc1NC(=O)c1ccc(F)cc1,0,0,?,0,0,0
CC(=O)O[C@H]1C2=CO[C@H](C)[C@H]3[C@H]4C5=C([C@H](O)[C@H]6O[C@@H]6C5=O)[C@H](O[C@H]4C)[C@@]23C(=O)[C@H]2O[C@@H]21,-,-,0[13.5 µM],-,-,-
COc1ccc(NC(=S)N(CCCN2CCOCC2)Cc2cn(C)c3ccccc23)cc1,0,0,0.56µM,0,0,?
O=C(CN1C(=O)/C(=C\c2ccccc2Cl)Oc2ccccc21)NCc1cccnc1,0,-,3.98µM,-,-,-
O=C(Cc1noc2ccccc12)NNC(=S)Nc1ccc(Cl)cc1,0,-,25.1µM,-,-,-
COc1cccc(C(=O)N/N=c2\oc3c(OC)cccc3cc2C(=O)NCc2ccccc2)c1,0,0,0.32µM,0,0,0
CCCCn1c(SCC(=O)c2ccccc2)nc2sc3c(c2c1=O)CCCC3,-,0,-,-,-,-
COc1cccc(-c2cncnc2NCc2ccccc2)c1,0,-,?,14.1µM,0,-
